# Assay outcomes from PubChem.
# Rows were chosen to be rich in hits. Some 6.7% of all compounds tested hit in one or more screens of this group.
# Tcruzi prolif – inhibitors of T. cruzi proliferation | actives 5.9% (n = 77,000) | AID 624255 | inhibition, % at 8.34 µM | T. cruzi beta-gal in NIH3T3, GalScreen luminescence, 90 h;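 active = mean inhibition above about 93%, with at least 55% of replicates each passing it, limit read from the data, passing the limit was not always enough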
# C diff HTS – inhibitors of Clostridium difficile growth. growth activity, negative = inhibition, % at 16 µg/mL (by protocol). Clostridium difficile clinical isolate growth, OD600, 24 h; active compounds read low. actives 0.25% (n = 86,000);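 active = mean growth activity at or below -80% and every replicate also at or below -80%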;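 note: 0% = DMSO wells and -100% = levofloxacin 16 µg/mL wells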
# Pf Dd2 inh – blocks growth of Plasmodium falciparum Dd2 parasites; P. falciparum Dd2 growth, SYBR Green, 72 h; active compounds read low; actives 2.3% (n = 94,000); activity change, % at 10 µM; in the data active = activity change below about -80%
# Numbers without * were called inactive; · = no result given.
SMILES,Tcruzi prolif,C diff HTS,Pf Dd2 inh
CN1C(=O)c2cc(NC(=O)c3cccc(F)c3)ccc2OC[C@H]2O[C@H](CC(=O)Nc3ccccc3)CC[C@H]21,-2,1,-12
CCCNC(=O)[C@@H]1[C@@H](CO)[C@@H]2Cn3c(cccc3=O)[C@H]1N2Cc1cc(F)ccc1F,-8,-5,4
C[C@H]1CN([C@@H](C)CO)C(=O)c2c(c3ccccc3n2C)-c2ccccc2CO[C@H]1CN(C)S(=O)(=O)c1ccc(F)cc1,48,·,-87*
CCC(=O)N1CCCCN2[C@H](CO)[C@@H](c3ccc(C#Cc4cccnc4)cc3)[C@@H]2C1,44,9,19
OC[C@@H]1[C@@H](c2ccc(-c3ccccc3)cc2)[C@H]2CN(Cc3cncnc3)CCCCN12,26,2,-15
O=C(Cc1ccccn1)NCC[C@H]1CC[C@@H](NC(=O)CN2CCOCC2)[C@H](CO)O1,·,1,2
COc1cc(CN2CC3(CN(C(=O)Nc4c(C)noc4C)C3)c3c([nH]c4cc(OC)ccc34)[C@@H]2CO)cc(OC)c1,·,-1,-85*
CCCN1[C@@H]2Cn3c(ccc(-c4ccncc4)c3=O)[C@H]1[C@@H](C(=O)NCCc1cn(C)cn1)[C@@H]2CO,83,3,12
C[C@@H]1CCCCO[C@H](CN(C)S(=O)(=O)c2ccc(Cl)cc2)[C@@H](C)CN([C@@H](C)CO)C(=O)c2cc(NC(=O)Nc3cccc4ccccc34)ccc2O1,95,-1,-81*
C[C@H]1CCCCO[C@H](CN(C)C(=O)Nc2ccc(C(F)(F)F)cc2)[C@@H](C)CN([C@@H](C)CO)C(=O)c2cc(NC(=O)C3CCCCC3)ccc2O1,54,-7,-84*
CCCN(C)C[C@@H]1OCCCC[C@@H](C)Oc2ccc(NC(=O)C3CCCCC3)cc2C(=O)N([C@H](C)CO)C[C@@H]1C,52,-8,-70
COc1ccc(CN(C)C[C@H]2Oc3ccc(NS(C)(=O)=O)cc3C(=O)N([C@@H](C)CO)C[C@H]2C)cc1,·,0,-2
Cc1ccc(S(=O)(=O)N(C)C[C@H]2Oc3cc(C#Cc4ccncc4)ccc3S(=O)(=O)N([C@@H](C)CO)C[C@H]2C)cc1,71,-2,-82*
C[C@H](CO)N1C[C@H](C)[C@@H](CN(C)C(=O)Nc2ccc(F)cc2)OCCCC[C@H](C)Oc2ccc(NC(=O)Nc3ccc(C(F)(F)F)cc3)cc2C1=O,92,0,-63
C[C@H](CO)N1C[C@H](C)[C@H](CN(C)CC2CCCCC2)OCCCC[C@H](C)Oc2ccc(NC(=O)Nc3ccc4c(c3)OCO4)cc2C1=O,90,-14,-80
COc1ccc2c3c(n(C)c2c1)[C@H](CO)N(C(=O)Nc1ccc(F)cc1)CC31CCN(Cc2ccccn2)CC1,·,-4,-89*
COc1ccc2c3c([nH]c2c1)[C@@H](CO)N(C(=O)Cc1ccccc1)CC31CCN(C(=O)Cc2ccccc2)CC1,·,25,-87*
O=C(C[C@H]1C=C[C@H](NS(=O)(=O)c2ccc(F)cc2)[C@@H](CO)O1)NC1CCCCC1,-47,·,-12
COCC(=O)N(C)C[C@@H]1Oc2cc(C#CCC3CCCC3)ccc2S(=O)(=O)N([C@@H](C)CO)C[C@@H]1C,·,4,-31
Cc1cccc(-c2ccc(C3[C@@H]4CN(Cc5cccc(F)c5)C[C@H]3N4)cc2)c1 (some centres undefined),·,-97*,15
CN1CCCCN2[C@H](CO)[C@H](c3ccc(Br)cc3)[C@@H]2C1,-23,-3,43
COc1ccc2c3c(n(C)c2c1)[C@H](CO)N(C)CC31CCN(C(=O)C2CCC2)CC1,·,·,56
Cc1noc(C)c1NC(=O)N(C)C[C@@H]1OCCCC[C@H](C)Oc2ccc(NC(=O)c3ccccc3)cc2C(=O)N([C@H](C)CO)C[C@@H]1C,-53,·,-39
C[C@@H]1CCCCO[C@@H](CN(C)S(=O)(=O)c2ccc(Cl)cc2)[C@@H](C)CN([C@H](C)CO)C(=O)c2cc(NS(=O)(=O)c3ccccc3)ccc2O1,94,2,-54
C[C@H]1CN([C@@H](C)CO)C(=O)Cc2cc(NC(=O)CCCCCC(=O)Nc3ccccc3N)ccc2O[C@H]1CN(C)Cc1ccc(-c2ccccc2)cc1,43,0,-82*
O=C(c1cnccn1)N1CC(=O)N2[C@@H](CO)[C@@H](c3ccc(C#CCc4ccccc4)cc3)[C@@H]2C1,·,-10,-83*
O=C(Nc1ccccc1)[C@@H]1[C@@H](CO)[C@@H]2Cn3c(cccc3=O)[C@@H]2N1C(=O)C1CCC1,47,3,8
